# Results taken from ChEMBL document CHEMBL1157539, “Thousands of chemical starting points for antimalarial lead identification” (Nature, 2010).
# Legend:
# Format in all cases: functional
# Plasmodium falciparum [1] = test: GSK_TCMDC: Inhibition of Plasmodium falciparum 3D7 in whole red blood cells, using parasite LDH activity as an index of growth. Test compounds present at 2uM
# Plasmodium falciparum [2] = test: GSK_TCMDC: Inhibition of Plasmodium falciparum Dd2 in whole red blood cells, using parasite LDH activity as an index of growth. Test compounds present at 2uM
# HepG2 = test: GSK_TCMDC: Percent inhibition of human HepG2 cell line. Test compounds present at 10uM.
Structure (SMILES),Inhibition (Plasmodium falciparum [1]) [%],Inhibition (Plasmodium falciparum [2]) [%],Inhibition (HepG2) [%]
COCCNCc1ccc(-c2cccc(CNC3CCN(Cc4ccccc4)CC3)c2)cc1.O=C(O)C(F)(F)F,100,100,30
Cc1noc(C)c1-c1cccc(CNCc2ccc(-c3cccc(-c4nc5cc(C(F)(F)F)ccc5[nH]4)c3)cc2)c1.O=C(O)C(F)(F)F,100,97,37
COc1ccc2nccc([C@@H](O)CN3CCC(NCc4ccc5c(c4)NC(=O)C(C)S5)CC3)c2c1.O=C(O)C(=O)O (stereo partly specified),99,72,7
Cc1ccc(CN2CCN(c3cc4c(cc3Cl)CCN4C(=O)Cc3ccc(Cl)c(NC(=O)Nc4cccc(C#N)c4)c3)CC2)cc1,92,29,3
COc1ccc(-c2cncc3ccc(C(=O)NCc4ccncc4)nc23)cc1,100,98,25
CN(c1ccccc1)c1ccnc(NC(=N)Nc2ccc(Cl)cc2)n1,87,6,30
O=C(/C=C/c1ccc(Cl)c(Cl)c1)N1CCN(C(=O)Nc2ccc(C(F)(F)F)cc2)CC1,98,100,47
CCOC(=O)N1NC(=O)N(c2ccccc2)C1(c1ccccc1)c1ccccc1,96,82,5
Cn1cncc1C(=O)Nc1cccc(-c2cccc(-c3nc4cc(C(F)(F)F)ccc4[nH]3)c2)c1,100,99,38
O=C(/C=C/c1ccc(Cl)c(Cl)c1)NCCCCCN1CCC(NC(=O)c2ccc(F)cc2)CC1,100,13,14
Cc1cccc2nc(-c3cccc(-c4cccc(NC(=O)c5cccnc5Cl)c4)c3)[nH]c12,97,32,0
Cc1nc(O)c2c(ccc3ccc(CN(C)c4ccc(C(=O)N[C@@H](CCC(=O)O)C(=O)O)cc4)cc32)n1,95,27,42
CN(C)CCOc1ccc(N2CCN(CCCCNC(=O)c3ccc(/C=C/c4cc(Cl)cc(Cl)c4)cc3)CC2)cc1,98,84,97
O=C(/C=C/c1ccc(Cl)c(Cl)c1)NCCCCCN1CCCN(C(=O)Nc2ccc(Cl)c(Cl)c2)CC1,100,2,55
O=C(Nc1ccc(-c2nc3ccccc3[nH]2)cc1)c1ccc(S(=O)(=O)N2CCc3ccccc32)cc1,100,34,32
CC(C)(C)Oc1ccc(C[C@@H]2NC3(C(=O)N(Cc4ccc(Cl)c(Cl)c4)c4ccccc43)C3C(=O)N(c4ccc(Br)cc4)C(=O)C32)cc1 (stereo partly specified),86,25,1

Structure (SMILES),Inhibition (Plasmodium falciparum [1]) [%],Inhibition (Plasmodium falciparum [2]) [%],Inhibition (HepG2) [%]
Cc1cc(NC(=O)c2cccs2)ccc1OC1CCN(Cc2ccc(C#N)cc2)CC1.O=C(O)C(F)(F)F,94,92,34
Cl.O=C(C=Cc1cccc(F)c1)NC1CCC(CCN2CCc3ccc(-c4cnccn4)cc3CC2)CC1 (stereo unspecified),100,67,51
Cl.Clc1ccc(-n2cnc3c(Nc4ccc(Oc5ccccc5)cc4)ncnc32)cc1Cl,99,65,4
COc1ccc2[nH]ccc(=NN=Cc3ccccc3F)c2c1,100,98,23
N#Cc1ccc(N2CCN(Cc3ccc(-c4ccc(-c5nc6cc(C(F)(F)F)ccc6[nH]5)cc4)cc3)CC2)nc1.O=C(O)C(F)(F)F,100,90,19
Cc1nnc2sc(-c3cccc(NC(=O)c4ccc(N5CCCCC5)c([N+](=O)[O-])c4)c3)nn12,87,20,3
COc1ccc2ncc(C)c(CCN3CCC(NCc4ccc5c(n4)NC(=O)CS5)CC3)c2c1.Cl,100,53,14
Cc1[nH]cc(Br)c(=O)c1-c1ccc(Oc2ccc(OC(F)(F)F)cc2)cc1,96,92,22
CCC1CCCCN1S(=O)(=O)c1ccc(NC(=O)c2cc(C)on2)cc1 (stereo unspecified),86,53,0
COc1ccc(-c2nc3c(N)nc(N)nc3nc2C(C)C)cc1,96,0,71
COc1ccc(-c2nc3cccnc3n2CC(=O)Nc2cc(Cl)c(Cl)cc2Cl)c(OC)c1,100,17,99
COc1ccc(CN2CCC(NCc3cccc(-n4ccnc4)c3)CC2)cc1.O=C(O)C(F)(F)F,100,93,10
CN1CCCN(Cc2ccc(-c3ccc(NC(=O)c4cccc(Cl)c4)cc3)cc2)CC1.O=C(O)C(F)(F)F,95,64,55
Cc1cc(N(C)C)nc(Nc2ccc(NC(=O)c3cccc(F)c3)cc2)n1,100,62,0
COc1cccc(NC(=O)c2cc(C(=O)Nc3cccc(OC)c3)cc([N+](=O)[O-])c2)c1,99,61,1
Cc1c(NCCCNCc2cc(Cl)cc(Cl)c2Cl)[nH]c2ccccc2c1=O.Cl,100,86,35
